Measured values from PubChem BioAssay (NCI).
This is part of a sample that, as a whole, favours compounds with a hit. Of some 83,000 tested, about 20% had one in any assay.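 Cells were grown in 96-well plates and exposed to the test compound at a single concentration for 48 hours; results are reported as percent growth, with values below 10 considered active.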 A number with no mark means an inactive call. Activity calls are given as the source filed them.

Experiments:
Assay in all cases: NCI-60 one-dose screen, 48 h (100 = growth as untreated, 0 = no growth, -100 = all killed)
SK-MEL-2 melanoma = details: 10 µM
EKVX NSCLC = details: 10 µM unless noted
SN12C renal = details: 10 µM unless noted
UO-31 renal = details: 10 µM unless noted
TK-10 renal = details: 10 µM unless noted
ACHN renal = details: 10 µM unless noted
A498 renal = details: 10 µM unless noted
CCRF-CEM leukemia = details: 10 µM unless noted
MOLT-4 leukemia = details: 10 µM unless noted

Row | SMILES | growth (SK-MEL-2 melanoma) | growth (EKVX NSCLC) | growth (SN12C renal) | growth (UO-31 renal) | growth (TK-10 renal) | growth (ACHN renal) | growth (A498 renal) | growth (CCRF-CEM leukemia) | growth (MOLT-4 leukemia)
1 | c1cc[n+](Cc2c3ccccc3cc3c2ccc2ccccc23)cc1 | 25% | 58.3% | 0.929% (active) | 81.9% | 78.1% | 103% | 80.2% | 55.5% | 25.6%
2 | CCCC(=O)OCC1OC(n2cnc3c(=S)nc[nH]c32)C(OC(=O)CCC)C1OC(=O)CCC (stereo unspecified) | 12.5% | 69.3% | 49.9% | 32.6% | 6.59% (active) | 41.5% | 30.8% | 24.6% | 18.6%
3 | CN(N)c1nc2sc3c(c2c(=O)[nH]1)CCCC3 | 103% | 86.6% | 104% | 72.9% | 111% | 107% | 101% | 98.9% | 97.5%
4 | CCc1cc2c(c3ccc(C(=O)CBr)cc13)CCCC2 | 96.9% | 74.3% | 99.7% | 81.4% | 91.9% | 105% | 102% | 114% | 85.8%
5 | COC(=O)[C@@H](C)CNS(=O)(=O)N(c1cc(C(F)(F)F)cc(C(F)(F)F)c1)C1CCN(Cc2ccc(F)cc2)CC1 | 81.7% | 74.6% | 36.8% | 44% | 89% | 86.4% | 66% | 56.6% | 58.2%
6 | Cc1sc2c(c1C)c(=O)nc1c(-c3nc(-c4ccccc4)cs3)n[nH]n12 | 99.9% | 80.1% | 100% | 76.2% | 145% | 97.1% | 105% | 85.8% | 85.7%
7 | COC(=O)C1CCc2sc3ncnc(Nc4cn[nH]c4C(=O)Nc4ccc(CN5CCN(C)CC5)cc4)c3c21 (stereo unspecified) | -20.4% (active) | 8.24% (active) | 12.7% | -15.3% (active) | 5.51% (active) | 4.58% (active) | -25.6% (active) | 1.79% (active) | -6.03% (active)
8 | Cc1cc2c(-c3nc4ccccn4c3N)c(O)c(O)cc2c(O)c1-c1c(C)cc2c(-c3nc4ccccn4c3N)c(O)c(O)cc2c1O | -20.6% (active) | 21.8% | 10.1% | 31.2% | 11.9% | 17.4% | 2.77% (active) | 23.1% | 23.5%
9 | CCN1CCN(c2cc(C)nc(N(CCCNc3ccnc4cc(Cl)ccc34)Cc3ccc4c(c3)OCO4)n2)CC1 | -67.9% (active) | 42.3% | 34.6% | -81.9% (active) | -58.2% (active) | -0.628% (active) | 27.8% | -18.1% (active) | -15.9% (active)
10 | Cc1ccc(N=C2CSc3nnc(-c4csc5c4CCCC5)n3N2)cc1 | 61.6% | 41.9% | 48.5% | 57.9% | 78.9% | 52% | 12.1% | 16.8% | 23.2%
11 | CSC1=C(N)C(=O)c2[nH]cc(CO)c2C1=N | -52.3% (active) | -56.6% (active) | -49% (active) | -96% (active) | -83.7% (active) | 1.86% (active) | -89.6% (active) | 3.16% (active) | -24.3% (active)
12 | O=CC(OC(=O)c1ccccc1)C(OC(=O)c1ccccc1)C(COC(c1ccccc1)(c1ccccc1)c1ccccc1)OC(=O)c1ccccc1 (stereo unspecified) | 96.7% | 88.8% | 61.8% | 19.8% | 77.8% | 60% | 122% | -18.6% (active) | -14.6% (active)
13 | N#CC(C#N)=NO | 100% | 92.4% | 106% | 98.6% | 93.9% | 98.4% | 102% | 87% | 99.8%
14 | O=c1[nH]c(N2CCOCC2)nc2scc(-c3ccccc3)c12 | 81.8% | 53.3% | 107% | 83.1% | 86.6% | 99.3% | 104% | 101% | 90.5%
15 | [2H]C1([2H])[C@H](C)O[C@H](C)C([2H])([2H])N1c1ccc(NC(=O)c2cccc(-c3ccc(OC(F)(F)F)cc3)c2C)cn1 | 56.1% | 61.4% | 56.6% | 54.5% | 63.6% | 78.1% | 53.9% | 64.3% | 39.9%
16 | CCCc1cc2cc(-n3nc(C)c4c3CC(C)(C)CC4=O)cc(NC3CCC(O)CC3)c2c(=O)[nH]1 (stereo unspecified) | 41.6% | 47.7% | 41.4% | 29.7% | 40.8% | 28.8% | 64% | 20.3% | 14.7%
17 | C[C@@H](C[C@H](CCO)c1cc(C(F)(F)F)cc(C(F)(F)F)c1)c1ccc2ccccc2c1 | 82.2% | 81.3% | 96.4% | 79% | 95% | 98.7% | 120% | 84.2% | 71%
18 | CC(=O)C(C(C)=O)C(c1ccccc1)C(C(C)=O)C(C)=O | 100% | 96.9% | 98.9% | 90.9% | 98.1% | 106% | 105% | 93.5% | 104%
19 | Nc1c2c(c(O)c3c1=C(CO)C=N3)=NCCS2 | -54.6% (active) | -63.8% (active) | -63.4% (active) | -86.3% (active) | -79.4% (active) | 0.734% (active) | -88.2% (active) | 6.13% (active) | -24.7% (active)
20 | C[N+](C)(CCOC(c1ccccc1)c1ccccc1)CC(=O)OCc1ccccc1 | 105% | 101% | 105% | 86.9% | 96% | 111% | 114% | 122% | 116%
21 | Cc1cc2c(-c3nc4ccccn4c3NC3CCCCC3)c(O)c(O)cc2c(O)c1-c1c(C)cc2c(-c3nc4ccccn4c3NC3CCCCC3)c(O)c(O)cc2c1O | 38.9% | 27.1% | 33% | 35.3% | 27.5% | 18.8% | 71.4% | 23.5% | 43.6%
22 | CC(C)c1ccc(/C=N/Nc2nc3ccccc3s2)cc1 | 106% | 87.2% | 86.3% | 57.1% | 148% | 103% | 92.8% | 84.8% | 70.5%
23 | CO/C=C/C(=O)c1cc2cnc3c(=N)cc(NC(=O)C(C)C)c([nH]1)c23 | -65.6% (active) | -36.4% (active) | 1.75% (active) | -20.1% (active) | -47.2% (active) | -1.54% (active) | -46.1% (active) | 0.169% (active) | -38.7% (active)
24 | CC[n+]1c(/C=C/C=C2\N(C)c3ccccc3C2(C)C)sc2ccccc21 | -16.2% (active) | 10.9% | 5.6% (active) | 12.6% | 21.5% | 7.97% (active) | 12.3% | 3.17% (active) | -19.1% (active)
25 | COc1cc2c3c(c1)nc(C)n3CCC2 | 100% | 95.5% | 99.6% | 91.1% | 99% | 108% | 100% | 93.2% | 98.4%
26 | NC(=O)c1n[nH]n2c1nc(=O)c1c3c(sc12)CCCC3 | 106% | 101% | 101% | 84.4% | 106% | 111% | 115% | 84.2% | 100%
27 | CC(C)=CCc1cc2c(cc1O)C1=C(C(=O)C3=C(C1=O)S(=O)(=O)CCN3)C(C=C(C)C)O2 (stereo unspecified) | -53.9% (active) | -26.1% (active) | -36.7% (active) | -2.94% (active) | 7.58% (active) | -22.1% (active) | -70% (active) | 1.85% (active) | -38.2% (active)
28 | O=c1nc2c(-c3nc4ccccc4s3)n[nH]n2c2sc3c(c12)CCCC3 | 112% | 92% | 97.1% | 75.4% | 147% | 105% | 103% | 79.8% | 98.6%
29 | CN1CCN(Cc2ccc(NC(=O)c3[nH]ncc3Nc3ncnc4sc5c(c34)CCCC5)cc2)CC1 | -53.7% (active) | -71.2% (active) | -44.2% (active) | -82.9% (active) | -96.6% (active) | -100% (active) | -60.5% (active) | -16.2% (active) | -62.5% (active)
